Bioassay records from PubChem BioAssay.
RMI FANCM FP – blocks RMI1/RMI2 complex binding to FANCM MM2 peptide | Fluorescence polarization, RMI core complex with F-MM2 peptide; hits give low values | FP signal (polarization) at 33 µM | actives 0.58% (n = 70,000); in the data active means FP signal below about 40
Numbers stand for hits; – = inactive; ! = not confirmed by another sample. Many of the other results were omitted from the sample, so hits are more common in it than they were.

SMILES | RMI FANCM FP
COc1ccc(-c2[nH]ncc2/C=N\NC(=O)c2cccnc2)cc1 | –
Cc1nccc(-c2sc(-c3cccs3)nc2C)n1 | –
O=C(Nc1ccc(-c2nc3cccnc3s2)cc1)c1ccco1 | –
Cc1c(S(=O)(=O)CCNC(=O)Nc2ccccc2Cl)c2ccccc2n1C | –
OC(c1ccccc1)c1nc2ccccc2[nH]1 (configuration not stated) | –
Fc1ccc2nc(NCCN3CCOCC3)sc2c1 | –
CC(C)(C)c1cc(N2CCN(C3CCCC3)CC2)n2ncc(-c3ccccc3)c2n1 | –
CC(=O)O[C@H]1C[C@@H]2CC[C@@H]3[C@H](CC[C@@]4(C)[C@H]3C[C@H]([N+]3(C)CCCCC3)[C@@H]4OC(C)=O)[C@@]2(C)C[C@@H]1N1CCCCC1 | –
Oc1c(Cl)cc(Cl)cc1C=Nc1ccc2c(c1)COCO2 | 37
Cn1c2c(c(=O)n(C)c1=O)C(c1cccc(F)c1)C1=C(CC(C)(C)CC1=O)N2 (configuration not stated) | -8
O=C(CSc1nc2c(oc3ccccc32)c(=O)n1CC1CCCO1)Nc1cccc(Cl)c1 (configuration not stated) | –
Cc1cc(SCC(N)=O)nc2ccccc12 | –
CCOC(=O)c1c(NC(=O)c2ccc3ncsc3c2)sc2c1CCN(C(=O)OCC)C2 | -5
Cc1nc2c(=O)n(CCc3ccccc3)nc(-c3ccccc3)c2s1 | –
NNC(=O)c1nn(-c2ccccc2)c(=O)c2c(N)scc12 | 24
Oc1c(Cl)cc(Cl)cc1C=Nc1nc2c(s1)CCCC2 | –
NC[C@@H]1O[C@H](O[C@@H]2[C@@H](CO)OC(O[C@@H]3[C@@H](O)[C@H](N)C[C@H](N)[C@H]3O[C@H]3O[C@H](CO)[C@@H](O)[C@H](O)[C@H]3N)[C@@H]2O)[C@H](N)[C@@H](O)[C@@H]1O (some centres not stated) | –
COc1ccc(/C=C2\SC(=S)N(CCCC(=O)Nc3ccc([N+](=O)[O-])cc3O)C2=O)cc1OC | –
C#CCn1c(=NC(=O)CCOc2ccccc2)sc2cc(S(N)(=O)=O)ccc21 | –
Oc1ccccc1C=Nc1ccccc1SCc1csc(-c2ccc(Cl)cc2)n1 | –
COc1ccc(S(=O)(=O)N2CCCC2C(N)=O)cc1 (configuration not stated) | –
N#CCS(=O)(=O)c1ccc(Br)cc1 | –
O=C(CC1C(=O)NCCN1C(=S)NC(=O)c1sc2ccccc2c1Cl)OCC1CCCO1 (configuration not stated) | –
CCCN1CCCc2cc(CCNS(C)(=O)=O)ccc21 | 24
CCOc1ccc(-c2noc(CSc3nc4ccsc4c(=O)n3-c3cccc(OC)c3)n2)cc1 | –
SMILES | RMI FANCM FP
CCOc1ccc(/C=C(\C#N)C(=O)N2CCOCC2)cc1 | –
Cn1nccc1N1C(=O)CCC1=O | –
COc1cc(NS(=O)(=O)c2ccc3ccccc3c2)ccc1N1CCCCC1=O | –
Cc1nnc(C2CCCN(C(=O)c3ccccc3C(F)(F)F)C2)s1 (configuration not stated) | –
Cc1cc(NC(=O)CSc2ccc(-c3sc(-c4cccnc4)nc3C)nn2)no1 | –
O=C(Cc1cccs1)NCc1nnnn1-c1ccc(F)c(F)c1 | –
O=C(Cn1cc(S(=O)(=O)c2ccc(F)cc2)c2ccccc21)NCc1ccncc1 | –
CC(=O)O[C@H]1C[C@@H]2CC[C@@H]3[C@H](CC[C@@]4(C)[C@H]3C[C@H]([N+]3(C)CCCCC3)[C@@H]4OC(C)=O)[C@@]2(C)C[C@@H]1[N+]1(C)CCCCC1 | –
Cc1cccc(NC(=O)CN2C(=O)c3ccccc3C2=O)n1 | –
COc1ccc(-c2c3c(nc4sc(C(=O)c5ccc6c(c5)OCCO6)c(N)c24)CC(C)(C)CC3=O)cc1 | -6
CCOC(=O)N1CCN(C(=O)Nc2nc(CC(N)=O)cs2)CC1 | –
CCCN1CCCc2cc(CCNS(=O)(=O)CC(C)C)ccc21 | –
COc1ccc(C(=O)N(Cc2cccnc2)c2nc3ccc(OC)cc3s2)cc1 | –
COc1ccc(N2C(=O)c3ccc(C(=O)c4ccc5c(c4)C(=O)N(c4ccc(OC)cc4)C5=O)cc3C2=O)cc1 | 6
CC(=O)c1cccc(NC(=O)c2csc(Nc3ccc(S(C)(=O)=O)cc3)n2)c1 | –
COc1cccc2cc(C(=O)Nc3nnc(-c4cc(C)nn4C)o3)oc12 | –
O=C(NCc1cccnc1)C1CCCN(c2ccc(-c3ccccc3)nn2)C1 (configuration not stated) | –
Cc1cccc(-n2ncc3c(=O)[nH]cnc32)c1C | –
c1ccc(-c2nnc(SCCSc3nnc(-c4ccccc4)n3-c3ccccc3)n2-c2ccccc2)cc1 | –
CCCN1CCCc2cc(CCNC(=O)OCC)ccc21 | 31
COc1ccc(-c2ccc(NC(=O)c3c(OC)cccc3OC)cc2)nn1 | –
CCOC(=O)c1c(-c2ccc(OC)cc2)csc1NC(=O)/C(C#N)=C/c1ccc(C)o1 | –
COc1ccc(Oc2ccc([N+](=O)[O-])cc2-c2nc(-c3ccccn3)no2)cc1 | –
Cc1ccc(S(=O)(=O)N2CCCc3ccc(NC(=O)C(=O)Nc4ccc(C)c(F)c4)cc32)cc1 | –
Nc1ccc(O)c(C(=O)O)c1 | –
SMILES | RMI FANCM FP
Cc1ccc(Cl)cc1S(=O)(=O)NCC(=O)N1CCOC(c2ccccc2)C1 (configuration not stated) | –
Cc1sc2nc(SCc3ccc4c(c3)OCO4)n(-c3ccccc3)c(=O)c2c1C | –
CNc1nn(CC(=O)Nc2cc(Cl)ccc2OC)c(N)c1-c1nc(-c2ccccc2C)no1 | –
O=C(O)c1cccc(Cl)c1C(=O)O | –
Cc1cc(NS(=O)(=O)c2ccc(NC(=O)CCN3C(=O)c4ccccc4C3=O)cc2)nc(C)n1 | –
O=C(Oc1ccc(NS(=O)(=O)c2ccc3ccccc3c2)cc1Cl)c1ccccc1 | 29
CCCCCOc1ccc(N2C(=O)/C(=C/c3ccc(Br)cc3)N=C2c2ccccc2F)cc1 | –
O=C(CCCS(=O)(=O)c1ccc(F)cc1)Nc1cccc2ccccc12 | –
O=C(c1ccc2c(c1)OCO2)N(CCn1cccn1)c1nc2ccccc2s1 | –
CC(C)CNC(=O)C(=O)Nc1ccc(N2CCCS2(=O)=O)cc1 | –
COc1nn(C)cc1-c1nnc(SCc2ccccn2)n1C | –
Cc1ccccc1Cn1cnc2c(cnn2CCNC(=O)COc2ccc(Cl)cc2)c1=O | –
CCOC(=O)CCc1c(C(=O)OCC)[nH]c2c1CC(=O)NC2 | 32
O=C1/C(=C\c2ccco2)SC(=S)N1CCS(=O)(=O)O | –
O=C1c2c(O)ccc([N+](=O)[O-])c2C(=O)c2c(O)ccc([N+](=O)[O-])c21 | -25
COc1ccc(-c2cc3nc(C)cc(C)n3n2)cc1OC | –
CCOc1ccc(NC(=O)c2ccc(=O)n(C)n2)cc1 | –
Cc1cccc(Nc2ccccc2C(=O)O)c1C | 25!
N#CCn1cnc2c(-c3cccc(Cl)c3)csc2c1=O | –
CCC(=O)N1CCc2ccc(NC(=O)c3ccc(C(F)(F)F)cc3)cc2C1 | –
